Experimental data from PubChem BioAssay.
Calls of active or inactive are those of the source.

Legend:
[1] = binders of probe aFSTL3 on microarray, primary screen, stem cell growth factor project, biochemical, small-molecule microarray, fluorescence 635/667 (AID 1064); conditions: higher = more signal;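 also: measures binding of the biotinylated anti-FSTL3 antibody to printed compounds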
[2] = binders from COS7 lysate, DM2A8 probe, primary screen, torsin A project, cell lysate, small-molecule microarray, fluorescence 635/667 (AID 1065); conditions: higher = more signal, COS7 lysate expressing mutant human TOR1A
[3] = binders of probe aFGF2 on microarray, primary screen, stem cell growth factor project, biochemical, small-molecule microarray, fluorescence 635/667 (AID 1067); conditions: higher = more signal;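 also: measures binding of biotinylated aFGF2 protein to printed compounds on slides; z-score merges feature fluorescence and signal-to-noise across triplicate slides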
[4] = binders of probe aFGF10 on microarray, primary screen, stem cell growth factor project, biochemical, small-molecule microarray, fluorescence 635/667 (AID 1071); conditions: higher = more signal;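 also: score merges 667 nm spot intensity and signal to noise from triplicate slides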
[5] = molecular target: Neurogenic locus notch homolog protein 2 (Homo sapiens) (UniProt Q04721); experiment: Notch2 binders on small-molecule microarrays, primary screen, biochemical, small-molecule microarray, 635 nm fluorescence, stem cell growth factors (AID 1073); conditions: Notch2 binding, higher = more signal
[6] = molecular target: Pro-neuregulin-1, membrane-bound isoform (Homo sapiens) (UniProt Q02297); experiment: NRG1 binders on small-molecule microarrays, primary screen, psychiatric disease protein project, biochemical, small-molecule microarray, fluorescence 635/667 (AID 1075); conditions: NRG1 binding, 635 nm fluorescence, higher = more signal;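 also: score combines 667 nm spot fluorescence with signal to noise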
[7] = test system: Neuregulin-1 EGF-like domain; experiment: binders of neuregulin-1 EGF-like domain, primary screen, biochemical, small-molecule microarray, 635 nm fluorescence (AID 1081); conditions: small-molecule microarray binding, higher = more signal;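 also: binding of the protein to compounds printed on small-molecule microarray slides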
[8] = FRG1 promoter luciferase signal modulators, primary screen, FRG1 inhibition for FSHD, cell-based, C2C12 myotubes, firefly/Renilla luciferase, luminescence (AID 1084); conditions: higher = more signal, called active from +8 up or from −8 down
[9] = binders of probe aFST on microarray, primary screen, stem cell growth factor project, biochemical, small-molecule microarray, fluorescence 635/667 (AID 1086); conditions: higher = more signal;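 also: score merges 667 nm fluorescence with signal-to-noise of each printed compound spot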
[10] = binders of probe aHhip on microarray, primary screen, stem cell growth factor project, biochemical, small-molecule microarray, fluorescence 635/667 (AID 1087); conditions: higher = more signal;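 also: score merges spot fluorescence at 667nm with spot signal to noise ratio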

Sequence of Pro-neuregulin-1, membrane-bound isoform (Homo sapiens) (Q02297 whole entry, looked up, the tested form may be a part, canonical isoform): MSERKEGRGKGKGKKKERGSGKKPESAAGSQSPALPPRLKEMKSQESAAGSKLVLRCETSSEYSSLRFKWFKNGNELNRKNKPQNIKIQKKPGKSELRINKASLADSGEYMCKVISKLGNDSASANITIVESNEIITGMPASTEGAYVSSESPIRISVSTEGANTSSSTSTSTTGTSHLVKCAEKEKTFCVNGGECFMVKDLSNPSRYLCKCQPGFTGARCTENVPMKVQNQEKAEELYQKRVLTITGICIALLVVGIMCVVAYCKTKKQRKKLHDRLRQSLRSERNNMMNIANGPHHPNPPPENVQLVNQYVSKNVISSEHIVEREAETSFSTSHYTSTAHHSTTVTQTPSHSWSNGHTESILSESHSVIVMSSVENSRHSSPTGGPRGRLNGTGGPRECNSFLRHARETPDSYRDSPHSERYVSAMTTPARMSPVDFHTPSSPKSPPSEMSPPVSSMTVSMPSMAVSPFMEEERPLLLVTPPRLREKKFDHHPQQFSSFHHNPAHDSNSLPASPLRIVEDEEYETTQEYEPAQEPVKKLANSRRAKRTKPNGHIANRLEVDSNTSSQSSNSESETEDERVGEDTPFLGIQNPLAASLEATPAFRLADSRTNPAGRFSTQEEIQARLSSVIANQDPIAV
Sequence of Neurogenic locus notch homolog protein 2 (Homo sapiens) (Q04721 whole entry, looked up, canonical isoform): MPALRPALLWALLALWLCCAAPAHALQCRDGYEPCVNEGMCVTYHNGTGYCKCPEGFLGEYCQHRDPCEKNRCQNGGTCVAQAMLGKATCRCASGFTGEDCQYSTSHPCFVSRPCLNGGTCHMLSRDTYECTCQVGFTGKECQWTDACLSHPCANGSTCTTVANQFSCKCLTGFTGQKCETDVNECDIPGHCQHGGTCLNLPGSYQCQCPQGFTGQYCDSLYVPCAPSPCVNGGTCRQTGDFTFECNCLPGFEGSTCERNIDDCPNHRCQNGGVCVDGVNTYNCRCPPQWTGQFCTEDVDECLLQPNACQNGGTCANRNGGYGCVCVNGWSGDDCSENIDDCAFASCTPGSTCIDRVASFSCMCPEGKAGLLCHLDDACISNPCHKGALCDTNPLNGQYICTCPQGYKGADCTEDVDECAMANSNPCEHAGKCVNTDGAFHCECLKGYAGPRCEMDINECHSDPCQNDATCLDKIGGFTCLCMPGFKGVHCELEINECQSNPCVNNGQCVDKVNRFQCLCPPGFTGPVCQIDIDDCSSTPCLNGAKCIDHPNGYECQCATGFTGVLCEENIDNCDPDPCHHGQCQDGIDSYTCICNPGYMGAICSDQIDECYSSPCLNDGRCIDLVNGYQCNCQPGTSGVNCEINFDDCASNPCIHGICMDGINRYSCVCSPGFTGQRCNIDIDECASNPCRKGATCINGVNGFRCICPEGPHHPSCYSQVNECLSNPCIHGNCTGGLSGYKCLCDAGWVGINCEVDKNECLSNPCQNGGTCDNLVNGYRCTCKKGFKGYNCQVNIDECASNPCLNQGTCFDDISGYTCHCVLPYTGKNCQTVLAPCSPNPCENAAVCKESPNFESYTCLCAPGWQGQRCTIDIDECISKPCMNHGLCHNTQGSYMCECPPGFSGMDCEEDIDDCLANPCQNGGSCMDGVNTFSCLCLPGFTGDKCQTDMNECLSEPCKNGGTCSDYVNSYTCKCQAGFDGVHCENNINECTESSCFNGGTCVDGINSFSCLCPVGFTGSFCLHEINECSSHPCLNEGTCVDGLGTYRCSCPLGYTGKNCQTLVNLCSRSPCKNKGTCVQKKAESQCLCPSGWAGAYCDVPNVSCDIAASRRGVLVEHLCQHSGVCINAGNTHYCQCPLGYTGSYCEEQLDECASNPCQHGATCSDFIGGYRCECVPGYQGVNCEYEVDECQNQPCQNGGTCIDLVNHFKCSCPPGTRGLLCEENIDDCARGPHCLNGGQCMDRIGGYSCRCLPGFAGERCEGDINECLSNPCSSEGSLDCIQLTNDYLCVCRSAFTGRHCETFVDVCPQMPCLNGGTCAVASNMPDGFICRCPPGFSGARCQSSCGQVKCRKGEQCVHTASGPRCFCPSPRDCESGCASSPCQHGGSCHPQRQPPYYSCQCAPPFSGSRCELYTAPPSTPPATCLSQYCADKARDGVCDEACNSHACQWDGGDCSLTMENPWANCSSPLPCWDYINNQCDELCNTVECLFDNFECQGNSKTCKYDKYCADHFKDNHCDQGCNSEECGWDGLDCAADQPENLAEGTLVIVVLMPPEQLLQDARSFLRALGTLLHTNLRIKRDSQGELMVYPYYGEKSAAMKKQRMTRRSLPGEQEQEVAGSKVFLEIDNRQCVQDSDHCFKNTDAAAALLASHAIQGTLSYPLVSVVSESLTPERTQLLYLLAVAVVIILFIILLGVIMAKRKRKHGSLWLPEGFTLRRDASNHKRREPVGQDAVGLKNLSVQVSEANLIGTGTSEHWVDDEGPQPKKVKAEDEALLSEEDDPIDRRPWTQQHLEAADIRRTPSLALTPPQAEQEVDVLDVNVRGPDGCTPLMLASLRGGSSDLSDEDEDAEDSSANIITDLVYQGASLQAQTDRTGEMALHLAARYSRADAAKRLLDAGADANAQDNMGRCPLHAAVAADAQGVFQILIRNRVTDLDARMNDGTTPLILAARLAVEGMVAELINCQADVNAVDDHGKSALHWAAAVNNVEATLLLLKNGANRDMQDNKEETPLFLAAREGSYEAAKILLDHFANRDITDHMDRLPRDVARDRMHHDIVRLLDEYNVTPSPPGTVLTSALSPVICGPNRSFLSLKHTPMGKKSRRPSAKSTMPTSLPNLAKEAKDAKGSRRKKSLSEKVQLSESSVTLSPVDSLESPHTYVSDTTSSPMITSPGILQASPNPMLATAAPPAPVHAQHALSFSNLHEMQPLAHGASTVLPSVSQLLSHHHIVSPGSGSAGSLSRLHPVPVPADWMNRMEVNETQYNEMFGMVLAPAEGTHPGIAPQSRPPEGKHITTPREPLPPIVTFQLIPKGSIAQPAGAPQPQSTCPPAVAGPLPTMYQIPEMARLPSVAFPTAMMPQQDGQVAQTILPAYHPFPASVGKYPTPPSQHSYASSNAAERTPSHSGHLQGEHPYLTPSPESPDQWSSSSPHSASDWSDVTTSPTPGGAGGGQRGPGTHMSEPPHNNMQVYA

SMILES	composite z-score [1]	composite z-score [2]	composite z-score [3]	composite z-score [4]	composite z-score [5]	composite z-score [6]	composite z-score [7]	z-score [8]	composite z-score [9]	composite z-score [10]
CCOC(=O)[C@H]1CC=C2CC1C(=O)N1CCC[C@@H]1[C@@H]2O[Si](C)(C)C(C)(C)C (stereo not given in full)	-0.502	-0.0173	-0.221	-0.0337	-1.9	-0.596	-0.415	-0.591 (inactive)	-0.686	-0.0994
CN(C)CCCNC(=O)[C@@]1(c2ccc([N+](=O)[O-])cc2)CC(=O)N(C2CCCCC2)[C@@H]1c1ccc(CO)cc1I	0.284	1.05	-0.087	-0.0752	-0.0551	0.314	1.34	-0.635 (inactive)	-0.364	-0.266
COCCOC(=O)N1C(=O)[C@@]2(c3cc(C#Cc4ccc(OC)cc4)ccc31)[C@H](C(=O)N1CCCCCCC1)[C@H]1C(=O)O[C@H](c3ccccc3)[C@H](c3ccccc3)N1[C@@H]2c1ccc(OCCO)cc1	2.85	1.49	0.233	0.662	0.845	1.01	0.972	-0.738 (inactive)	2.43	3.2
CCOC(=O)C1=CCC(c2ccccc2)N(S(=O)(=O)CC[Si](C)(C)C)C1 (stereo not given)	-0.264	0.701	-0.137	-0.765	-0.606	0.0168	-0.518	-3.74 (inactive)	-0.407	-0.0994
C=CCNC(=O)[C@H]1[C@@H]2C(=O)O[C@@H](c3ccccc3)[C@@H](c3ccccc3)N2[C@@H](c2ccc(OCCO)cc2)[C@]12C(=O)Nc1ccc(C#CC3=CCCCC3)cc12	-0.299	0.218	0.0703	0.498	1.05	0.688	1.29	-0.254 (inactive)	0.233	-0.216
COC(=O)[C@@]1(Cc2ccc(OC)cc2)[C@H]2c3cc(C(=O)N4CCCC4)n(Cc4ccccc4)c3C[C@H]2CN1C(=O)c1ccccc1	2.67	0.0681	0.788	0.784	1.61	1.98	1.36	0.42 (inactive)	2.34	0.671
CN1C(=O)C2C=CC(C(O)c3ccc(I)cc3)N(N3CCCCC3)C2C1=O (stereo not given)	0.151	0.235	0.0671	1.09	1.71	1.73	1.27	1.14 (inactive)	1.4	-0.0346
O=C1NCC(=O)N2[C@@H]1C[C@@H](C(=O)O)[C@H]2c1cccc(OCCO)c1	3.93	2.65	1.02	0.935	1.82	2.97	1.53	3.17 (inactive)	3.63	3.89
COC(=O)[C@@]1(Cc2ccc(F)cc2)[C@H]2c3cc(C(=O)N4CCCC4)n(Cc4cc(C)n(C)n4)c3C[C@H]2CN1C(=O)c1ccccc1	1.08	0.276	0.188	0.741	1.63	2.3	1.19	0.23 (inactive)	0.939	0.28
C=CCOC(=O)[C@H]1[C@@H]2C(=O)O[C@@H](c3ccccc3)[C@@H](c3ccccc3)N2[C@@H](c2ccc(OCCOC(=O)[C@H]3C[C@H]4C(=O)N5CCC[C@H]5C(=O)N4[C@H]3c3ccc(O)cc3)cc2)[C@]12C(=O)Nc1ccc(I)cc12	2.15	2.13	0.555	0.791	1.71	2.72	1.44	-0.269 (inactive)	2.72	2.39
C=CCC(OC(C)=O)[C@@H]1[C@@H](N(Cc2cccc3ccccc23)C(=O)c2ccc(-c3ccccc3)cc2)c2cc(OCCCO)ccc2N1C(=O)Cc1ccc(OC)cc1 (stereo not given in full)	-0.184	0.419	-0.061	0.151	-0.131	0.0521	0.138	0.61 (inactive)	-0.0107	-0.0618
CCOC1=C2C(CN(S(=O)(=O)c3ccc(C)cc3)C2c2ccc(C)cc2)C2C(=O)N(c3ccccc3)C(=O)C2C1 (stereo not given)	-0.208	-0.155	-0.0074	0.347	1.25	0.752	1.03	-0.62 (inactive)	0.585	-0.0618
COc1ccc(C(O)C2C=CC3C(=O)N(c4ccccc4)C(=O)C3N2Nc2ccc(C(C)C)cc2)cc1OCc1ccccc1 (stereo not given)	0.838	0.369	0.227	1.08	1.61	1.26	1.1	-1.44 (inactive)	1.62	-0.168
COc1ccc(CCNC(=O)[C@@H]2c3ccccc3C(=O)N(C3Cc4ccccc4C3)[C@H]2c2ccc(CO)cc2)cc1	0.287	-0.249	0.0628	0.219	-0.395	1.49	1.05	-1.06 (inactive)	-0.183	0.113
C=CCN1C(=O)[C@]2(O[C@H](CCO)[C@@H]([Si](C)(C)c3ccc(OC)cc3)[C@@H]2C)c2cc(N3C(=O)c4cccc5cccc3c45)ccc21	-0.0848	0.326	-0.1	0.607	0.322	0.828	1.2	-2.66 (inactive)	-0.17	-0.236
O=C1C2C=CC(C(O)C3CCCCC3)N(Nc3ccc([N+](=O)[O-])cc3)C2C(=O)N1c1ccccc1 (stereo not given)	0.274	0.167	0.0333	0.239	-0.795	1.33	1.18	-1.48 (inactive)	-0.688	-0.236

SMILES	composite z-score [1]	composite z-score [2]	composite z-score [3]	composite z-score [4]	composite z-score [5]	composite z-score [6]	composite z-score [7]	z-score [8]	composite z-score [9]	composite z-score [10]
CN(C)CCCNC(=O)[C@@]1(c2ccc([N+](=O)[O-])cc2)CC(=O)N(C2CCCCC2)[C@@H]1c1ccc(CO)cc1	0.4	0.595	-0.0717	-0.466	-0.513	1.52	0.692	-0.767 (inactive)	-0.114	0.0373
CCOC(=O)[C@H]1C/C=C/C[C@H](C(=O)OCC)C(=O)O[C@H]2[C@@H](OC)O[C@H](CO)[C@@H](OC(=O)Nc3ccc(C#N)cc3)[C@@H]2OC1=O	0.0283	-0.317	-0.0414	0.287	-0.194	1.39	1.02	-0.1 (inactive)	0.143	-0.119
O=C1O[C@H](c2ccccc2)[C@H](c2ccccc2)N2[C@H]1[C@@H](C(=O)Nc1nc3ccccc3s1)[C@]1(C(=O)Nc3ccc(C#CC4(O)CCCCCC4)cc31)[C@H]2c1ccc(OCCO)cc1	-0.317	0.792	-0.129	0.805	0.642	1.7	1.06	1.97 (inactive)	0.395	0.0413
COC(=O)[C@@]1(Cc2ccc(F)cc2)[C@H]2c3cc(C(=O)N(C)C)n(Cc4ccc(S(C)(=O)=O)cc4)c3C[C@H]2CN1C(=O)c1ccccc1	0.244	0.657	0.209	0.629	1.41	1.79	1.19	0.0659 (inactive)	0.198	0.0274
CN(C)CCCC[C@@H]1NC(=O)[C@H]2C[C@@H](C(=O)NCCCCCNC(=O)CS)[C@@H](c3cccc(OCCO)c3)N2C1=O	-0.23	0.411	-0.0785	-0.0727	-0.21	0.727	1.27	0.498 (inactive)	0.0184	-0.305
C=CC[C@@]1(C(=O)N(C)C)N=C(c2ccc(OCCCO)cc2)O[C@@H]1c1ccccc1N=[N+]=[N-]	1.12	1.72	0.0732	0.622	0.984	1.52	1.29	2.35 (inactive)	1.21	0.011
CC(C)(C)OC(=O)CC[C@@]1(C(=O)NCC(O)CO)N=C(c2ccc(OCCCO)cc2)O[C@@H]1c1ccccc1N=[N+]=[N-] (stereo not given in full)	0.119	1.11	0.0599	0.559	1.2	1.97	1.17	2.43 (inactive)	0.552	-0.0618
COC(=O)[C@@]1(Cc2ccc(F)cc2)[C@@H]2[C@@H](CC(=O)[C@H]2CC(=O)C(=O)N(C)C)CN1C(=O)c1ccccc1	0.367	-0.178	0.287	0.855	1.76	1.3	1.18	-0.439 (inactive)	2.33	0.33
COCCOC(=O)N1C(=O)[C@@]2(c3cc(C#CC4=CCCCC4)ccc31)[C@H](C(=O)N1CCc3cc(OC)c(OC)cc3C1)[C@H]1C(=O)O[C@H](c3ccccc3)[C@H](c3ccccc3)N1[C@@H]2c1ccc(OCCO)cc1	-0.137	0.492	-0.0094	0.599	1.1	0.101	1.21	0.235 (inactive)	0.533	-0.0121
CO[C@H]1O[C@H](CO)[C@@H](OC(=O)Nc2ccc(Br)cc2)[C@H](OC(=O)c2cc3ccccc3[nH]2)[C@H]1OC(=O)c1cc2ccccc2[nH]1	-0.31	1.05	-0.11	0.724	0.606	0.844	1.07	-0.483 (inactive)	0.237	-0.0253
CC(=O)n1cc(C(O)C2C=CC3C(=O)N(C)C(=O)C3N2Nc2ccccc2)c2ccccc21 (stereo not given)	0.508	0.287	0.0672	0.974	1.58	1.78	1.27	0.376 (inactive)	0.951	-0.0196
COc1ccc(C(=O)O[C@H]2CC[C@]3(C)C4=C(CCC3C2(C)C)[C@]2(C)CC[C@H]([C@H](C)CCCC(C)C)[C@@]2(C)CC4)cc1 (stereo not given in full)	-0.581	0.191	-0.128	0.338	0.611	0.133	0.456	-1.16 (inactive)	0.18	0.0749
O=C1O[C@H](c2ccccc2)[C@H](c2ccccc2)N2[C@H]1[C@@H](C(=O)O)[C@]1(C(=O)Nc3ccc(C#CC4=CCCCC4)cc31)[C@H]2c1ccccc1OCCO	0.943	0.914	-0.0885	0.729	1.01	1.69	0.994	0.755 (inactive)	0.792	1.13
CC(C)(C)OC(=O)CC[C@]1(C(=O)O)N=C(c2ccc(OCCCO)cc2)O[C@H]1c1ccccc1N=[N+]=[N-]	1.1	0.236	0.441	0.448	0.984	1.35	1.14	5.5 (inactive)	2.04	1.24
COc1ccc([Si](C)(C)[C@@H]2[C@@H](CC(=O)N3Cc4ccccc4C[C@H]3CO)O[C@]3(C(=O)N(C)c4c(Br)cc(C)cc43)[C@H]2C)cc1	-0.184	1.03	-0.083	0.441	0.557	0.815	1.12	-3.35 (inactive)	0.16	-0.0672
